# Experimental data from the supplement of paper PMC6555819.
# Columns and labels:
# Assay in all cases: PBM binding z-score (relative to random genomic background probes); higher = stronger binding; sequences stand for … in GC…GCGATTGACAGCGTAGAATGAAGG
# [1] = test system: RARb homodimer (NR concentration 270 nM)
# How it was run: (§1)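 For binding z-scores, the reference was random background probes on custom Agilent 4×180K protein-binding microarrays. These arrays were incubated 1 h with ligand-free nuclear receptor dimers in PBS pH 7.4, 2% milk, 0.02% Triton X-100, 1 mM DTT, 0.2 mg/mL BSA and 0.4 mg/ml salmon testes DNA. Fluorescence was scanned after antibody detection of each partner (one per run) and regression-normalized.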
# [2] = test system: RARg:RXRa (NR concentration 270 nM, RXRa partner concentration 90 nM)
# How it was run: as §1
# [3] = test system: RARg homodimer (NR concentration 270 nM)
# How it was run: as §1
# [4] = test system: RXRa DBDmut IVT, anti-RXR (DBD mutation: RXRa K156A/R161A, NR concentration 90 nM)
# How it was run: as §1
# [5] = test system: RXRa homodimer (NR concentration 180 nM)
# How it was run: as §1
# [6] = test system: THRa:RXRa (NR concentration 90 nM, RXRa partner concentration 90 nM)
# How it was run: as §1
# [7] = test system: THRa homodimer (NR concentration 90 nM)
# How it was run: as §1
# [8] = test system: VDR:RXRa (NR concentration 270 nM, RXRa partner concentration 90 nM)
# How it was run: as §1
# [9] = test system: VDR homodimer (NR concentration 270 nM)
# How it was run: as §1
Sequence,PBM binding z-score [1],PBM binding z-score [2],PBM binding z-score [3],PBM binding z-score [4],PBM binding z-score [5],PBM binding z-score [6],PBM binding z-score [7],PBM binding z-score [8],PBM binding z-score [9]
ATCGAAAGGTCGACGGGGTGAGTATACACCGTTT,3.14,4.6,4.63,1.61,5.07,3.57,0.568,5.62,1.7
GCGACTGGGGCATCAGCCGGTTACCATAACTTAA,0.131,0.11,0.063,-0.636,-0.543,-0.0849,-0.579,-0.669,-0.974
AGAATGAGGTTATACGTAGATCAGGGTAGAAAGT,1.33,1.82,1.34,1.81,2.24,2.42,0.874,1.49,1.21
TCATATAGGTAAATGCTAGGTGATAGTCCGATCT,-0.0324,0.496,0.457,1.37,0.854,0.78,0.138,0.757,0.168
GGAACGAGGGCAAGTTGAAAGCAGAGTTTGATGG,1.57,1.12,1.98,2.41,0.747,1.12,0.0724,0.74,1.92
ATATGTAGGTTAGCTGGGGTCATCCAGACTAGGC,4.24,4.41,3.52,1.31,5.97,5.2,3.24,6.18,4.34
TCATGTAGATCAACAGGAGGTTAAGAAAGATCGA,0.329,0.904,0.374,0.621,1.04,0.683,-0.647,0.591,0.15
CCTACTGGGCCACGAAAGGTCATTGAGTCAGTGA,4.62,4.82,4.58,0.536,5.23,3.79,0.857,4.67,1.69
CGTCCAAGGTCATCGGAGGTCAGTGAAGACAGAT,5.43,7.31,7.72,4.24,6.83,5.45,3.48,7.04,5.07
TCTTCTAGGTCAACGATGGTCAGCTAATCTGCTA,3.76,4.37,5.58,1.9,3.09,3.55,2.17,2.41,0.674
TCGAGTAGGTTAGGAGCATTCAGAATGGCGTCGA,-0.383,-0.196,-0.317,-0.149,0.0721,-0.459,-0.881,-0.474,-0.161
TCATATAGGTAGAGGTGAAAGTCGAACGATATGA,1.04,1.18,1.11,0.392,1.77,1.41,-0.0362,0.794,0.0889
TGAATGAGGTTAAAGATCAGGGGACGTGGCGTCG,1.02,2.29,1.31,1.01,3.57,2.83,0.742,1.88,0.974
TCGAGTAGGTTAGGGGCATTAAGAATGGCGTCGA,0.787,0.329,0.269,0.304,0.639,0.955,0.048,0.706,0.785
TAGCCTAGGTCATTGGTCCAGTATAGTACGCATC,2.86,3.61,3.82,1.98,2.74,2.84,1.47,2.55,1.51
ATATGTCGGTTAAGGGTCATTCAGGTTGGTTCGC,3.68,4.69,3.43,2.21,4.55,3.42,1.7,5.48,4.47
CCTACTGGCCCAAAGGTCATTGATTCCAATGCTC,4.89,4.89,4.36,1.06,5.05,3.3,0.916,4.28,2.14
CAAACTAGGTCACAGCGGTCAAAGTCCGTGCGTA,4.53,5.19,5.77,1.84,3.87,3.66,1.74,5.9,2.57
TCTTGTCGATCAAGCAGGTTAAGAAAGCCTGAGT,0.296,-0.133,-0.273,0.138,0.0791,0.127,-0.374,0.107,-0.0959
CGTCCAAGGTCAGAGAGGTAAGTGAATGCCGAGT,3.27,4.7,5.39,2.67,3.85,3.5,1.8,4.27,1.71
CGTCGAAGGTCAAAGGTCAGTGAAGAGATGACGG,5.17,8.72,7.78,3.05,9.99,4.58,0.832,6.4,2.54
ATCTCTAGGTAAAATTCAGTGAAAGATCGATAGA,-0.326,0.344,0.677,0.391,0.121,0.32,0.151,0.35,0.281
TTACCAAGGTGAAAGGTCGTTGATGCACGCCTTG,2.52,4.17,2.31,0.684,5.67,3.23,0.838,3.14,1.67
AGTCAAAGTTCAGAACGAGGTAACGTAAAGCACG,2.66,4.62,4.15,3.09,2.76,3.63,0.7,2.86,1.94
TCTTGTAGATCAAGCAGGTTAAGAAGGCCTGAGT,0.0999,-0.137,-0.293,0.295,0.317,0.354,-0.512,0.55,0.00431
AGTCAAAGTTCATCTAGGTAAGGTAAGATATGCT,4.03,5.32,5.79,4.64,4.38,3.19,0.886,4.6,4.84
